# Experiments:
# Format in all cases: functional
# Plasmodium falciparum [1] = test: GSK_TCMDC: Inhibition of Plasmodium falciparum 3D7 in whole red blood cells, using parasite LDH activity as an index of growth. Test compounds present at 2uM
# Plasmodium falciparum [2] = test: GSK_TCMDC: Inhibition of Plasmodium falciparum Dd2 in whole red blood cells, using parasite LDH activity as an index of growth. Test compounds present at 2uM
# HepG2 = test: GSK_TCMDC: Percent inhibition of human HepG2 cell line. Test compounds present at 10uM.
SMILES,Inhibition (Plasmodium falciparum [1]) [%],Inhibition (Plasmodium falciparum [2]) [%],Inhibition (HepG2) [%]
CCCC1N=C(N)N=C(N)N1c1cccc(C(F)(F)F)c1.Cl (stereo not drawn),95,7,22
COc1ccc(NC(=O)c2cccc(Br)c2)cc1N1CCN(CCCCCCCN2CCN(c3cc(NC(=O)c4cccc(Br)c4)ccc3OC)CC2)CC1.Cl,99,93,97
N#Cc1cccc(Nc2nccc(NCC(O)c3ccccc3C(F)(F)F)n2)c1 (stereo not drawn),98,39,36
Nc1c(Cl)cc(C(O)CNCCCCCOCCCc2ccc3ncccc3c2)cc1Cl.O=C(O)/C=C/C(=O)O (stereo not drawn),96,77,24
Cc1cc(N2Cc3ccccc3C2)nc(Nc2cccc(C#N)c2)n1,100,97,6
CCN(CC)CCOc1c(Cl)cc(Cl)cc1CNCCCNc1cc(=O)c2ccccc2[nH]1,97,6,11
Br.Oc1ccc(CCNCCCCCCNCCc2ccc(Cl)c(Cl)c2)cc1O,100,2,21
O=C(NNC(=O)c1ccc(CCN2CCC(c3nc(COCC(F)(F)F)c(-c4ccc(F)cc4)o3)CC2)cc1)Nc1ccc(Oc2ccccc2)cc1,100,89,38
CCc1cc(Br)c2c(c1)C(NCCCNc1cc(=O)c3ccccc3[nH]1)CCN2 (stereo not drawn),94,20,13
CCC(CC(C)C(=O)O)=C(c1ccccc1)c1ccccc1 (stereo not drawn),98,1,12
COc1ccc(Nc2nc(NCc3ccc(-n4ccnc4)cc3)cc(-c3ccc(OC)cc3)n2)cc1,96,25,8
